# Screening results: PubChem, National Center for Advancing Translational Sciences (NCATS)
# TRHR PAM = allosteric enhancers of human TRH receptor; P34981; TRHR cells, fluo-8 calcium fluorescence, EC20 TRH enhancement; enhancement, % at 2 µM; 360,000 tested, 0.66% active; AID 493056; in the data active = enhancement above about 30%; note: 0% is about no effect
# Target sequence (P34981 whole entry, looked up): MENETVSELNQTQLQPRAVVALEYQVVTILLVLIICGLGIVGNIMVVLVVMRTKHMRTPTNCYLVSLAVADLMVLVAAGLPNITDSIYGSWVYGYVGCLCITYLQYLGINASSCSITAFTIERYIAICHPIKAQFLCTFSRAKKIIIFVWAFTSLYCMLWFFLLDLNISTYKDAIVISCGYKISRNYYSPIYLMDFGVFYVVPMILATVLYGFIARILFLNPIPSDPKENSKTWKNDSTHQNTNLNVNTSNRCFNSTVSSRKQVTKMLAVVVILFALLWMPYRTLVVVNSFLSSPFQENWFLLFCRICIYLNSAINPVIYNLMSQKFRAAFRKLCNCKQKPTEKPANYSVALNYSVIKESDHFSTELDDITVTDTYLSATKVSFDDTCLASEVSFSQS
#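 Enhancer read-out: after compound pinning and an initial kinetic agonist-mode read, an EC20 of TRH (10 nM final) was injected and fluo-8 calcium signal (Ex 480/Em 530) followed at 1 s/cycle for 100 cycles in TRHR-expressing cells.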
# D1 potentiator = human D1 dopamine receptor positive modulation; P21728; HEK293 TREx D1 cells, calcium flux, dopamine EC20 potentiation; potentiation, % at 10 µM; 360,000 tested, 0.036% active; AID 504651; in the data active = potentiation above about 30%; note: 0% is about no effect
# TRHR agonist = TRH receptor (human) agonism. P34981. TRHR cells, calcium flux fluo-8, FDSS agonist mode. activation, % at 2 µM. 360,000 tested, 0.18% active. AID 493084; note: 0% is about no effect
#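 Agonist-mode FDSS calcium read (Ex 480/Em 530, 1 s cycles) in 1536-well TRHR cells with fluo-8 dye, after 10-cycle baseline and 23 nL compound addition; TRH at EC20 (10 nM final) added afterwards for the enhancer phase.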
# D1 ag = activates the human D1 dopamine receptor; P21728; HEK293 T-REx D1 cells, calcium flux, agonist mode; activation, % at 2 µM; 360,000 tested, 1% active; AID 504660; note: 0% is about no effect
#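 Inducible HEK293 T-REx D1 cells, force-coupled to calcium signalling, were plated at 4000 cells/well with tetracycline and held overnight at 30 C. After no-wash calcium dye loading, compound-evoked calcium rise over 180 s flagged agonists.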
# D1 antagonist = antagonists of human D1 dopamine receptor | P21728 | HEK293 TREx D1 cells, calcium flux, dopamine EC80; hits give low values | activity change, negative = inhibition, % at 10 µM | 360,000 tested, 3.2% active; in the data active = activity change below about -30%; note: % is set by controls: 0 for no effect and ±100 for the full control effect
#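 After overnight tetracycline induction at 30 C, force-coupled D1 HEK293 cells took up a no-wash calcium dye at room temperature. Compounds were added and monitored 180 s, and the response to EC80 dopamine was then recorded.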
# The depositor's hits bear a star; · = no result shown; ! = not active in a repeat. Rows were chosen to be rich in hits. Some 4.7% of all compounds tested hit in one or more screens of this group. Cut-off read from the data, not from the text of the source, unless noted: active = activation above about 30%; inactive = the rest.
SMILES,TRHR PAM,D1 potentiator,TRHR agonist,D1 ag,D1 antagonist
COc1ccccc1N(CC(=O)NCCSc1ccccc1)S(=O)(=O)c1ccc(C)cc1,-5.9,1.3,0.4,30.7*,-17.1
NNC(=O)C=C1CCN(c2ncc(C(F)(F)F)cc2Cl)CC1,2.1,1.6,0.4,2.0,8.2
CN1C(=O)c2ccccc2Sc2ccc(NC(=O)COc3ccc(F)cc3)cc21,-3.7,-3.0,0.5,1.6,-18.6
O=C1CC(c2ccccc2)Sc2nc(-c3ccc(F)cc3)nn21 (stereo not drawn),0.9,-1.9,-0.3,1.9,15.7
O=C(NN=C1CCCCCC1)c1c[nH]c2ccccc12,24.5,-11.4,0.6,-0.6,-45.6*
CCC(CC)C(=O)Nc1nnc(S(=O)(=O)N2CCCCCC2)s1,-8.1,5.3,2.5,6.8,-0.4
CN(C)S(=O)(=O)c1cccc(NC(=O)c2cccc(S(=O)(=O)N3CCc4ccccc43)c2)c1,1.6,-4.6,0.8,5.4,-57.4*
Cc1ccc(NC(=O)/C=C\C(=O)NCC(=O)O)cc1C,3.7,-4.3,0.3,3.4,-37.1*
NC(=O)CC(NC(=O)Cc1ccc(Br)cc1)c1ccc(NCCN2CCCCC2)c([N+](=O)[O-])c1 (stereo not drawn),10.3,0.2,0.0,3.6,-45.0*
Cn1cc([C@@H]2C[C@H]3CN(Cc4cccc(Cl)c4)C(=O)[C@]34CCCN24)c(-c2ccccc2)n1,3.6,-4.2,-0.8,17.2,-30.9*
Clc1ccc(N2CCN(c3ncnc4c3nc3n4CCCC3)CC2)cc1,-12.9,1.4,0.2,6.7,0.6
Cc1ccc(S(=O)(=O)Cc2ccc(C(=O)N3CCC(C(N)=O)CC3)o2)cc1,35.8*,2.9,0.2,2.4,6.3
CCN(CC)c1ccc(NC(=O)CSc2nnc(C)c(=O)[nH]2)cc1,6.3,-1.2,-1.3,0.4,-0.5
Cc1sc2ncnc(NCC(c3ccco3)N(C)C)c2c1C (stereo not drawn),-14.5,-5.5,0.2,10.3,-34.8*
CCCCCC(=O)Nc1cccc(S(=O)(=O)NC2=NCCCCC2)c1,3.3,1.9,0.6,0.6,-24.0
Cc1ccc(N2C(=O)CCSC23C(=O)N(Cc2ccc(F)cc2)c2ccccc23)cc1 (stereo not drawn),5.2,-2.4,-1.2,1.0,8.9
CN1c2cccc3cccc(c23)N(C)C1c1cccs1,-6.0,-2.7,-0.5,8.4,-3.9
COc1cc(OC)cc(C(=O)NC(=S)Nc2cccnc2)c1,1.7,-5.5,-0.9,1.1,-4.5
COc1ccccc1N1CCN(CCCn2c(=S)[nH]c3ccccc3c2=O)CC1,4.4,-7.5,-0.9,0.3,-87.9*
Cc1ccc(C(=O)N/C(=C\c2cccs2)C(=O)NCCc2c[nH]c3ccccc23)cc1C,3.0,2.7,0.7,1.7,-38.6*
Cc1ccc(C)c(S(=O)(=O)N2CCN(C(=O)CCc3c[nH]c4ccccc34)CC2)c1,2.4,-4.9,0.4,1.1,-34.7*
COC(=O)c1sc2cccc(F)c2c1S(=O)(=O)N1CCN(c2cccc(C)c2)C(C)C1 (stereo not drawn),7.1,-5.5,0.3,2.5,10.4
CCOc1cc(C(=S)N2CCOCC2)ccc1OS(=O)(=O)c1ccc(OC)cc1,-6.1,-10.9,-0.4,13.7,-2.9
CCOC(=O)/C=C1\NC(C)(C)Cc2cc(OC)c(OC)cc21,21.9,-6.0,1.2,0.1,-40.6*
CCCCCCCCOC(=O)c1nc(Cl)c(Cl)c(N)c1Cl,-3.5,-4.6,0.4,9.0,1.1
SMILES,TRHR PAM,D1 potentiator,TRHR agonist,D1 ag,D1 antagonist
COc1ccccc1Nc1nn2c(=O)c3ccc(C(=O)NCCC4=CCCCC4)cc3nc2s1,0.0,-0.9,0.2,-0.7,1.5
Cc1ccc(-c2nc(Nc3cccc(O)c3)c3ccccc3n2)cc1,6.6,-13.8,2.9,6.6,-30.2*
CCCS(=O)(=O)c1nc(S(=O)(=O)c2ccc(C)cc2)c(NCCCOC(C)C)s1,5.7,-1.6,-0.8,36.5*,-40.7*
COc1ccc2[nH]c(=O)c(CN(C(=O)c3cccnc3)c3ccccc3)cc2c1,11.6,36.1*,0.0,0.0,0.7
CC(=O)N1CCc2cc(S(=O)(=O)NC(CC(C)C)C(=O)NCCc3cccc(C)c3)ccc21 (stereo not drawn),8.0,-1.9,0.0,1.2,-11.4
Cc1ccc(C(=O)O/N=C/c2ccc3c(c2)OCO3)cc1,5.9,-10.4,1.5,5.5,-66.9*
CCc1cccc(C)c1NC(=O)Cn1nc(C)c2nn(-c3ccc(Cl)cc3)c(C)c2c1=O,-3.2,-4.4,-0.3,3.9,-8.8
COc1ccc(OC)c(NC(=O)CSc2ncc3c(n2)-c2ccccc2N(C)S3(=O)=O)c1,-2.7,3.1,0.1,0.7,-1.6
O=C(Nc1ccccc1O)c1ccc(NC(=O)C2CC2)cc1,-0.5,-4.6,0.1,0.3,-33.3*
COc1cccc(NC(=O)N2CCC(n3nnc4ccccc43)CC2)c1,-6.6,-3.6,0.4,19.7,-46.7*
COc1cc(C(=O)N2CCN(c3ccc(Nc4ccccc4)nn3)CC2)cc(OC)c1OC,-0.4,-0.1,-0.4,-0.6,·
COc1ccccc1NC(=S)N(Cc1ccccc1)Cc1cccs1,10.7,-1.9,-0.4,12.0,-54.1*
CSc1sc2ccccc2[n+]1CCCS(=O)(=O)[O-],7.7,-0.6,0.0,1.3,-4.4
CCC(=O)Nc1ccc(S(=O)(=O)Nc2ccccn2)cc1,0.4,6.1,1.5,4.6,-0.8
CC(=O)c1c(C)[nH]c(C2=NNC(=NC(C)(C)C)SC2)c1C,0.2,-8.2,1.4,1.8,-32.5*
CCCNC(=O)C(=O)NCCC1=CCCCC1,0.8,9.1,0.3,2.1,0.2
CSc1oc(-c2ccc(F)cc2)nc1S(=O)(=O)c1ccc(F)cc1,1.8,-6.8,-0.2,1.3,7.2
CN(Cc1cccs1)C(=O)/C=C/c1ccccc1[N+](=O)[O-],12.5,-8.2,-0.1,9.6,-41.1*
CCOC(=O)C1CN(S(=O)(=O)c2ccc(C)cc2)c2ccccc2O1 (stereo not drawn),-0.5,-5.7,1.5,5.9,-45.5*
COc1cccc(CN2CCc3ccc(NC(=O)CCc4ccc(C)cc4)cc3C2)c1O,7.5,2.8,-0.2,2.2,-31.4*
COCC(=O)N/N=C\c1ccc(OC/C=C/c2ccccc2)c(OC)c1,-1.7,0.9,-0.6,3.3,1.2
CC(=O)c1ccc(NS(=O)(=O)c2cccc(C(=O)Nc3ccccc3C(=O)O)c2)cc1,8.1,-0.7,0.3,-3.6,53.3
Oc1ccccc1OCc1nc2ccccc2s1,-8.2,-6.0,-0.7,-0.7,-31.1*
